Pol beta inh: qHTS Assay for Inhibitors of DNA Polymerase Beta; Pol beta primer extension/strand displacement, fluorescence kinetic; Potency, µM (doses to about 114 µM), for the others: at the highest dose activity change, negative = inhibition, actives largely listed as inhibitors; AID 485314, 2010; 1.3% of 340,000 active; P06746; further: potency means the concentration at half of the fitted maximal effect; on the % scale 0 is the no-effect control and ±100 the full control effect
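Kinetic readout of DNA synthesis with strand displacement by Pol beta. Compound and 10 nM enzyme sit 15 min at room temperature; 50 nM substrate starts the reaction, read immediately and at 10 min.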
Pol kappa inh-1: qHTS for Inhibitors of Polymerase Kappa; DNA polymerase kappa (Homo sapiens), Q9UBT6; purified Pol kappa, fluorescent DNA synthesis assay, 10 min; Potency, µM (top dose mostly 107 µM), without a hit: top-dose activity, negative = inhibition, hits mostly inhibitors; 0.53% of 400,000 active; further: potency means the concentration at half of the fitted maximal effect; on the % scale 0 is the no-effect control and ±100 the full control effect
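Kinetic fluorescence screen: compound preincubated 15 min RT with 10 nM enzyme; 50 nM substrate (final) initiates; reads at 0/10 min.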
Pol eta inh-1: qHTS for Inhibitors of Polymerase Eta. recombinant Pol eta, fluorescent DNA replication assay. Potency, µM (highest dose often 114 µM), inactives show top-dose activity change, negative = inhibition, hits mostly inhibitors. DNA polymerase eta (Homo sapiens), Q9Y253. 1.2% of 390,000 active; further: potency means the concentration at half of the fitted maximal effect; on the % scale 0 is the no-effect control and ±100 the full control effect
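Fluorescent replication assay: 50 nM final substrate added after a 15 min room-temperature compound preincubation with 10 nM enzyme. Signal taken at 0 min and again at 10 min.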
Pol iota inh: qHTS for Inhibitors of Polymerase Iota. DNA polymerase iota (Homo sapiens), Q9UNA4. AID 588590, 2011. 1% of 390,000 active. Pol iota fluorescent replication assay, 10 min. Potency, µM (top dose mostly 115 µM), for inactives: at the highest dose activity, negative = inhibition, most hits filed as inhibitors; further: potency means the concentration at half of the fitted maximal effect
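Pol iota at 10 nM preincubated 15 min with compounds at room temperature; reaction started with fluorescent substrate, 50 nM final. Fluorescence read kinetically at 0 and 10 min; buffer-only wells as negative control.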
PI5P4Ka inh: qHTS for Inhibitors of phosphatidylinositol 5-phosphate 4-kinase (PI5P4K). Phosphatidylinositol 5-phosphate 4-kinase type-2 alpha (Homo sapiens), P48426. PI5P4Kalpha enzyme, ADP-Glo luminescence, 60 min; stronger effect = lower value. max response, %. 1.2% of 330,000 active. AID 652105, 2013; active means max response of -50% or lower; inconclusive means between -30% and -50%; inactive means -30% or higher; further: value at the top dose of about 77 µM; on the % scale 0 is the no-effect control and ±100 the full control effect
Target sequence (P48426 whole entry, looked up): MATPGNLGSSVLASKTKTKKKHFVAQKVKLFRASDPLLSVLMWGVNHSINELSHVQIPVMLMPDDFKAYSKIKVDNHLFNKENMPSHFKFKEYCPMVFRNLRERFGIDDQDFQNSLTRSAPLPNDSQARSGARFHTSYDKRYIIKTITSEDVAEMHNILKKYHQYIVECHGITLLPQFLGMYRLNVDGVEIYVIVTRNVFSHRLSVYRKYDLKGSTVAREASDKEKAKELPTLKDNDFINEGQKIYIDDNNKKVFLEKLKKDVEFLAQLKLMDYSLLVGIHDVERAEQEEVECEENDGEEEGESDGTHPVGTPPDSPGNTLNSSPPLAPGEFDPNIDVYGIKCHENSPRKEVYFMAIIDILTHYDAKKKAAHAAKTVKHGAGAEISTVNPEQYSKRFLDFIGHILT
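Compounds were pin-transferred onto PI5P4Kalpha and substrate in HEPES pH 7.4 buffer with EGTA, CHAPS and 5% DMSO. ATP (5 microM final) started the reaction, which ran 60 minutes at room temperature before ADP-Glo detection.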
WRN helicase inh: qHTS for Inhibitors of WRN Helicase. 0.46% of 360,000 active. Potency, µM (highest dose often 114 µM), without a hit: top-dose activity change, negative = inhibition, most hits filed as inhibitors. WRN helicase unwinding, fluorescent forked duplex, kinetic; further: potency means the concentration at half of the fitted maximal effect; on the % scale 0 is the no-effect control and ±100 the full control effect; nearly all actives have a fitted effect of over 55% in size
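Enzyme (20 nM final) and test compound sit together 15 min at room temperature before substrate addition. Substrate is a single-forked duplex oligonucleotide (100 nM) labelled with fluorophore and quencher, with 2 mM ATP; helicase unwinding raises red fluorescence, read kinetically.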
TbPGK inh: qHTS for inhibitors of Phosphogylcerate Kinase: Hit Validation Screen. shares compounds with Pol kappa inh-1. TbPGK coupled GAPDH assay, Kinase-Glo luminescence. Potency, µM (doses to about 57.5 µM), for the others: top-dose activity change, negative = inhibition, actives largely listed as inhibitors. 79% of 500 active. AID 686980, 2013; further: potency means the concentration at half of the fitted maximal effect; on the % scale 0 is the no-effect control and ±100 the full control effect; nearly all actives have a fitted effect of over 65% in size
POLI cherry-pick: qHTS for Inhibitors of Polymerase Iota: Confirmatory Assay for Cherry-picked Compounds | shares compounds with Pol kappa inh-1 | Pol iota primer extension, TAMRA/BHQ fluorescence | Potency, µM, actives largely listed as inhibitors | 77% of 1,500 active | AID 720496, 2013; further: potency means the concentration at half of the fitted maximal effect
Pol kappa inh-2: qHTS for Inhibitors of Polymerase Kappa: Confirmatory Assay for Cherry-picked Compounds | AID 720501, 2013 | 76% of 920 active | purified Pol-kappa, fluorescent strand-displacement substrate | shares compounds with Pol eta inh-1 | Potency, µM, actives largely listed as inhibitors; further: potency means the concentration at half of the fitted maximal effect
Pol eta inh-2: qHTS for Inhibitors of Polymerase Eta: Confirmatory Assay for Cherry-picked Compounds; Pol eta primer extension, TAMRA/BHQ fluorescence, 10 min; 64% of 2,600 active; shares compounds with Pol eta inh-1; Potency, µM, usual class: inhibitors; further: potency means the concentration at half of the fitted maximal effect
Active calls of the source: *; u = inconclusive; x = no result shown; [ ] = another dose, or the depositor's remark. Hits are enriched below; roughly 2.8% of the tested compounds scored in any of these assays. Unless noted, the call rests on the fitted dose curve; in most records, active means well fitted curve in the direction sought with a large enough effect; inconclusive means small, poorly fitted or top-dose-only effect, or another doubt; inactive means no such curve, though single readings can be large; an effect the other way counts as inactive or inconclusive.

SMILES	Pol beta inh	Pol kappa inh-1	Pol eta inh-1	Pol iota inh	PI5P4Ka inh	WRN helicase inh	POLI cherry-pick	Pol eta inh-2	others
COc1ccc(C(=O)c2ccc(C)cc2)c(OC)c1OC	x	-10%	-8%	107%	1	-22%	x	x
CN(C)CCNC(=O)c1cccc2nc3cccc(F)c3nc12	x	u	u	89µM*	3	-18%[11.6 µM]	42*	x	Pol kappa inh-2=17*
COc1cc(C2c3c([nH]c(=O)[nH]c3=O)Nc3ccc4ccccc4c32)cc(OC)c1OC (stereo unspecified)	8%	25µM*	79µM*	18µM*	-21	20µM*	42*	60*
O=C(O)c1[nH]c2ccccc2c1C(c1cc(Br)ccc1O)c1c(C(=O)O)[nH]c2ccccc12	79µM*	u	50µM*	u	1	3%[11.6 µM]	u	u
C/C=C\C=C\C(=O)N1CC2(CC(c3cccc(NC(=O)CC)c3)=NO2)C[C@H]1C(N)=O (stereo partly specified)	-21%	79µM*	35µM*	u	-4	u	12*	54*
Cc1cc(C)c(NC(=O)Cn2nnc(S(=O)(=O)c3ccc(C)c(C)c3)c2N)c(C)c1	10µM*	u	-29%	79µM*	x	x	u	x
CC1=Nc2cc(C(=O)NC3CCCC3)ccc2Sc2ccc(Br)cc21	21%	-11%	-12%	8%	x	x	x	x
Cc1ccc(C(=O)O)cc1-c1ccc(/C=C2\SC(=O)N(CC(=O)Nc3ccccc3)C2=O)o1	u	u	18µM*	u	-56*	u	42*	48*
COc1cccc(CNC(=O)C2CCCN(c3nn4cc(-c5ccc(C)cc5)nc4s3)C2)c1 (stereo unspecified)	-2%	-1%	2%	-14%	x	x	x	x
COc1ccc(-c2ccc(SC)nn2)cc1	15%	8%	-6%	74%	u	4%	x	x	TbPGK inh=9.2µM*
O=S(=O)(NCc1cccnc1)c1ccc2ccccc2c1	13%	3%	-12%	-12%	-12	6%	x	x
Cn1c(SCC(=O)Nc2nncs2)nnc1C1CC1	6.3µM*	u	22µM*	u	-29	u	38*	30*
c1ccc2cc(CNCc3cccc4ccccc34)ccc2c1	0%	-1%	-19%	106%	16	-20%	x	x
CC(C)c1ccc(NC(=O)CSC2=Nc3ccccc3C3=NC(CC(=O)NCc4ccc(F)cc4)C(=O)N23)cc1 (stereo unspecified)	0%	-5%[60.1 µM]	4%	-3%	x	x	x	x
CC(=O)c1cccc(OCC(=O)N(C)CC(=O)NCc2ccco2)c1	x	35µM*	3.2µM*	7.9µM*	-20	u	15*	5.4*	TbPGK inh=3.3µM*;Pol kappa inh-2=19*
COc1ccc(CNC(=O)COC(=O)c2ccc(S(=O)(=O)NCc3ccco3)cc2)cc1	x	u	32µM*	50µM*	-23	-9%	u	67*
Cc1cccc(Cl)c1NNC(=O)Nc1c([N+](=O)[O-])c(C)nn1C	-2%	2%	-1%	17%	-2	14%	x	x
Cc1ccccc1NC(=O)CSc1ccsc1[N+](=O)[O-]	20µM*	35µM*	2.8µM*	11µM*	-90*	50µM*	19*	17*
Cc1ccc(NC(=O)C2(S(=O)(=O)c3ccc(Cl)cc3)CC2)c(Br)c1	-14%	-19%	-8%	-9%	-1	-1%	x	x
CC1(C)CCC(c2ccc(Cl)cc2)=C(CN2CCN(c3ccc(C(=O)NS(=O)(=O)c4ccc(N[C@H](CCN5CCOCC5)CSc5ccccc5)c(S(=O)(=O)C(F)(F)F)c4)cc3)CC2)C1	x	45µM*	x	40µM*	x	x	67*	u	Pol kappa inh-2=u
Cc1ccc2oc(C(=O)N(Cc3cccc(F)c3)C3CCS(=O)(=O)C3)c(C)c2c1 (stereo unspecified)	20%	6%	-13%	-23%	x	x	x	x
O=C1NN(c2ccc(Cl)cc2)C(=O)/C1=C\c1ccc(-c2cccc(C(=O)O)c2)o1	10µM*	20µM*	4.5µM*	8.9µM*	-69*	u	21*	17*
Cc1ccc(SC2=C(Sc3ccc(C)cc3)C(=O)c3ccccc3C2=O)cc1	1%	5%	18µM*	6.3µM*	-15	79µM*	u	85*
CCOC(=O)C1=C(C)N=c2s/c(=C/c3ccc(OCC(=O)O)cc3)c(=O)n2C1c1ccc(F)cc1 (stereo unspecified)	56µM*	-17%	u	18µM*	-11	-6%[11.6 µM]	75*	x	Pol kappa inh-2=u
Cc1cc(N(C)C)cc(C)c1/C=C/c1cc[n+](C)c2ccccc12	x	-18%	x	58%	x	x	x	x
Cn1c(=O)n(Cc2ccccc2Cl)c2ccccc21	-15%	3%	1%	40%	-19	0%	x	x
CC(=O)Nc1ccc(NC(=O)c2cc(-c3ccc(C)c(C)c3O)n[nH]2)cc1	2%	-8%	-17%	24%	-11	-4%	x	x
O=[N+]([O-])c1cccc(-c2csc(N/N=C/c3cccc(O)c3)n2)c1	1%	79µM*	-6%	45µM*	u	-7%[11.6 µM]	38*	27*
COc1ccc(C2CC(=O)Nc3c2c(=O)[nH]c2nc4ccccc4n32)cc1 (stereo unspecified)	1%	0%	-11%	3%	x	x	x	x
CC(C)(C)n1ncc2c(=O)n(Cc3ccc(F)cc3)cnc21	x	-4%	x	-17%	x	x	x	x
